# PubChem BioAssay
# Several values for one entry are separate records, joined by “and”; a condition that tells them apart may be missing. Equal values may be shown once. For some assays here: Measured potencies and affinities stand elsewhere. Activity calls are given as the source filed them.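 Rule for the calls, unless noted: active = thallium flux through the channel raised or lowered by more than 3 SD from vehicle-only wells, actives on both sides; inactive = the rest.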
# Tests used:
# [1] = blockers of polyQ-driven CASP3 activation – cell-based (AID 1583); conditions: polyglutamine-induced caspase-3 activation, cell assay; stronger effect = higher value;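 tested at 10 µM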
# [2] = yeast 75Q aggregation reduction – 75Q-TubU reporter (AID 1593); conditions: Yeast 75Q polyglutamine aggregation reporter
# [3] = restoration of touch response, mutant HTT neurons – whole organism, C. elegans mechanosensory neurons, N-terminal huntingtin (AID 1599); conditions: C. elegans polyQ-huntingtin mechanosensory neurons, stronger effect = higher value
# [4] = blockers of cytochrome c efflux from mitochondria – biochemical, purified mitochondria (AID 1603); conditions: stronger effect = lower value;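 note: mouse liver mitochondria challenged with calcium chloride; signal normalized to the plate average as 100%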
# [5] = polyglutamine aggregate formation blockers (AID 1604); conditions: polyglutamine-induced protein aggregation inhibition assay; stronger effect = higher value; tested at 2.5 µM
# [6] = glutamate transport activators, MN-1 cells, MN-1 cell line (AID 1612); conditions: MN-1 motor neuron cells, stronger effect = higher value;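 note: tested at 1 µM final; 0% = mean of DMSO vehicle wells on each plate; positive means more glutamate uptake than control and negative means less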
# [7] = 75Q-TubH aggregate inhibition, S. cerevisiae, yeast (AID 1616); conditions: S. cerevisiae 75Q-TubH polyglutamine aggregation suppression; stronger effect = higher value
# [8] = signal quenchers or enhancers, Cy5 substrate/SSB – biochemical, NIH Clinical Collection, E. coli SSB, artefact control for HCV NS3 helicase inhibitor project (AID 743268; call rule not given here); conditions: Cy5-oligo bound E. coli SSB, fluorescence interference
# [9] = test system: Hepatitis C virus NS3 helicase; assay: blockers of NS3h binding to DNA – biochemical, fluorescence polarization, NIH Clinical Collection, primary screen (AID 743270; call rule not given here); conditions: NS3 helicase binding to Cy5-dT15 DNA, stronger effect = higher value, concentration not given here
# [10] = biological target: Single-stranded DNA-binding protein (Escherichia coli (strain K12)) (UniProt P0AGE0); assay: SSB-ssDNA binding inhibitors – biochemical, fluorescence polarization, NIH Clinical Collection, counter-screen for HCV NS3 helicase inhibitor project (AID 743271; in the data active = inhibition above about 28%); conditions: E. coli SSB-DNA binding, stronger effect = higher value, concentration not given here
# [11] = compounds distorting NS3 helicase fluorescence signal – biochemical, NIH Clinical Collection, artefact control for HCV NS3 helicase inhibitor project (AID 743272; call rule not given here;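 note: HCV NS3 helicase with a Cy5 labelled single stranded DNA probe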); conditions: fluorescence interference counterscreen, HCV NS3 helicase assay; stronger effect = lower value
# [12] = biological target: Calcium-activated potassium channel subunit alpha-1 (Homo sapiens) + Leucine-rich repeat-containing protein 26 (Homo sapiens) (UniProt Q12791+Q2I0M4); assay: BK channel mutant inhibitors and activators – cell-based, U2OS BacMam, thallium flux, beta subunits, selectivity assay, profiling panel (AID 1259406); conditions: U2OS BacMam BK variants, F380Y/Slo1WT/gamma1, at 30 µM;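 note: initial slope of Thallos dye fluorescence rise after thallium is added; log ratio against the mean of 0.3% DMSO vehicle wells on the same plate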
# R275C = assay: as above; conditions: U2OS BacMam BK variants, at 30 µM
# R275C/beta1 = assay: as above; conditions: U2OS BacMam BK variants, at 30 µM
# R275C/beta2Delta = assay: as above; conditions: U2OS BacMam BK variants, at 30 µM
# R275C/beta4 = assay: as above; conditions: U2OS BacMam BK variants, at 30 µM
# R275C/Slo1WT/beta2 = assay: as above; conditions: U2OS BacMam BK variants, at 30 µM
# [13] = growth inhibition, single agent or in combination, cell-based, chromothripsis tumors, cisplatin or BGB combos (AID 1671449; in the data active = inhibition above about 80%;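 note: cells exposed for 96 hours; 0% = vehicle DMSO and 100% = killing by high DMSO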); conditions: LFS_MB_P medulloblastoma cells
# [14] = growth inhibition, single agent and combos, cell-based, chromothripsis tumors, cisplatin or BGB combos (AID 1671450; in the data active = inhibition above about 80%;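 note: cells exposed to compound for four days; 0% = vehicle DMSO and 100% = cell killing by high DMSO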); conditions: HDN33 neuroblastoma cells, stronger effect = higher value
# [15] = growth inhibition, single agents and combos, HTB85, cell-based, BGB or cisplatin IC20 combos, synergistic combos for chromothripsis tumors (AID 1671453; in the data active = inhibition above about 80%;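 note: cells exposed for 96 hours before readout; 0% = vehicle DMSO and 100% = high DMSO killing control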); conditions: HTB85 osteosarcoma cells, drug combinations, stronger effect = higher value
# Sequence of Calcium-activated potassium channel subunit alpha-1 (Homo sapiens) + Leucine-rich repeat-containing protein 26 (Homo sapiens) (Q2I0M4 whole entry, looked up, one chain of several): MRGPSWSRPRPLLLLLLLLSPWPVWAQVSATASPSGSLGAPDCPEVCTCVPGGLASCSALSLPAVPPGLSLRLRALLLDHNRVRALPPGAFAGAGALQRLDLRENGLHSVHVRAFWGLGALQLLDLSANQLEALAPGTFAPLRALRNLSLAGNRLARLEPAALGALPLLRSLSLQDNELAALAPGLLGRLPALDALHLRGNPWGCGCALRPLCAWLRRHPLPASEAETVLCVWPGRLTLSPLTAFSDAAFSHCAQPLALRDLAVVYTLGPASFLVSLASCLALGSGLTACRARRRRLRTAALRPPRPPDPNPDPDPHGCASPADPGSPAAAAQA
smiles,measurement,setting,value
CC1=C(CC(=O)O)c2cc(F)ccc2/C1=C\c1ccc(S(C)=O)cc1 (configuration not stated),inhibition,[1],12.6%
same,score,[2],0.78
same,rescue above control,[3],-1.24
same,cytochrome c release ratio,[4],0.97
same,inhibition of aggregation,[5],78.9%
same,glutamate uptake change,[6],3.54%
same,aggregation suppression score,[7],1.01
same,fluorescence ratio,[8],1.04 (inactive)
same,inhibition,[9],-7.73% (inactive)
same,inhibition,[10],-3.53% (inactive)
same,fluorescence ratio,[11],1.01 (inactive)
same,log fold change Tl+ flux,[12],0.0386 (inactive)
same,log fold change Tl+ flux,R275C,-0.0121 (inactive)
same,log fold change Tl+ flux,R275C/beta1,-0.0305 (inactive)
same,log fold change Tl+ flux,R275C/beta2Delta,-0.0296 (inactive)
same,log fold change Tl+ flux,R275C/beta4,0.044 (inactive)
same,log fold change Tl+ flux,R275C/Slo1WT/beta2,0.0257 (inactive)
NC12CC3CC(CC(C3)C1)C2,inhibition,[1],-8.1%
same,score,[2],1.77
same,rescue above control,[3],-3.19
same,cytochrome c release ratio,[4],0.94
same,inhibition of aggregation,[5],63.2%
same,glutamate uptake change,[6],-5.28%
same,aggregation suppression score,[7],1.59
same,fluorescence ratio,[8],0.99 (inactive)
same,inhibition,[9],-0.45% (inactive)
same,inhibition,[10],-1.24% (inactive)
same,fluorescence ratio,[11],0.97 (inactive)
same,log fold change Tl+ flux,[12],0.0152 (inactive)
same,log fold change Tl+ flux,R275C,-0.00425 (inactive)
same,log fold change Tl+ flux,R275C/beta1,0.0102 (inactive)
same,log fold change Tl+ flux,R275C/beta2Delta,0.045 (inactive)
same,log fold change Tl+ flux,R275C/beta4,-0.0136 (inactive)
same,log fold change Tl+ flux,R275C/Slo1WT/beta2,0.0148 (inactive)
N=C(N)c1ccc(OCCCCCOc2ccc(C(=N)N)cc2)cc1,inhibition,[1],-13.3%
same,score,[2],0.69
same,rescue above control,[3],0
same,cytochrome c release ratio,[4],2.1
same,inhibition of aggregation,[5],62.8%
same,glutamate uptake change,[6],6.93%
same,aggregation suppression score,[7],0.265
CCOC(=O)[C@H](CCc1ccccc1)N[C@H]1CCc2ccccc2N(CC(=O)O)C1=O,fluorescence ratio,[8],1.03 (inactive)
same,inhibition,[9],-1.98% (inactive)
same,inhibition,[10],2.98% (inactive)
same,fluorescence ratio,[11],1.04 (inactive)
same,log fold change Tl+ flux,[12],0.0131 (inactive)
same,log fold change Tl+ flux,R275C,0.0199 (inactive)
same,log fold change Tl+ flux,R275C/beta1,-0.0262 (inactive)
same,log fold change Tl+ flux,R275C/beta2Delta,0.041 (inactive)
same,log fold change Tl+ flux,R275C/beta4,-0.0252 (inactive)
same,log fold change Tl+ flux,R275C/Slo1WT/beta2,-0.00529 (inactive)
CC[C@H](C)C(=O)O[C@H]1C[C@@H](C)C=C2C=C[C@H](C)[C@H](CC[C@@H]3C[C@@H](O)CC(=O)O3)[C@H]21,inhibition,[1],-14.6%
same,score,[2],-1.08
same,rescue above control,[3],-2.24
same,cytochrome c release ratio,[4],0.75
same,inhibition of aggregation,[5],26.5%
same,glutamate uptake change,[6],-19%
same,aggregation suppression score,[7],0.603
same,fluorescence ratio,[8],1.1 (inactive)
same,inhibition,[9],3.18% (inactive)
same,inhibition,[10],3.34% (inactive)
same,fluorescence ratio,[11],0.96 (inactive)
same,log fold change Tl+ flux,[12],0.025 (inactive)
same,log fold change Tl+ flux,R275C,-0.0727 (inactive)
same,log fold change Tl+ flux,R275C/beta1,0.0657 (inactive)
same,log fold change Tl+ flux,R275C/beta2Delta,0.0172 (inactive)
same,log fold change Tl+ flux,R275C/beta4,0.0477 (inactive)
same,log fold change Tl+ flux,R275C/Slo1WT/beta2,-0.0508 (inactive)
Nc1nc2c(ncn2COCCO)c(=O)[nH]1,inhibition,[1],6.39%
same,score,[2],1.1
same,rescue above control,[3],0.24
same,cytochrome c release ratio,[4],1.05
same,inhibition of aggregation,[5],51.5%
same,glutamate uptake change,[6],13.5%
same,aggregation suppression score,[7],1.27
same,inhibition,"[13]; at 0.5 µM, stronger effect = higher value",-27.5% (inactive) and -23.8% (inactive)
same,inhibition,"[13]; measured here: combination with BGB IC20, at 0.005 µM",-0.211% and -20%
same,inhibition,"[13]; measured here: combination with BGB IC40, at 0.005 µM",-37.2% and -37.3%
same,inhibition,"[13]; measured here: combination with BGB IC40, at 0.05 µM",-22.3% and -50.5%
same,inhibition,"[13]; measured here: combination with cisplatin, at 0.5 µM, stronger effect = higher value",-35.1% and -39.9%
same,inhibition,"[13]; measured here: combination with cisplatin, at 5 µM, stronger effect = higher value",-19.1% and -38.4%
same,inhibition,"[14]; BGB combo, at 5 µM",-39.6% and -25.3%
same,inhibition,[14]; at 0.5 µM,-44.3% (inactive) and -13.8% (inactive)
same,inhibition,"[14]; cisplatin combo, at 5 µM",-30.4% and 3.02%
same,inhibition,"[14]; measured here: with BGB IC20 combination, at 0.5 µM",-44% and -16%
same,inhibition,"[14]; measured here: with cisplatin IC20 combination, at 0.5 µM",-44.9% and -2.15%
same,inhibition,"[14]; single agent, at 5 µM",-49.5% and 10.3%
same,inhibition,[15]; at 0.5 µM,-30.1% (inactive) and -6.85% (inactive)
same,inhibition,"[15]; measured here: with BGB IC20, at 0.5 µM",-40.8% and -11.5%
same,inhibition,"[15]; measured here: with BGB IC20, at 5 µM",-33.7% and -9.07%
same,inhibition,"[15]; measured here: with cisplatin IC20, at 0.5 µM",-27.1% and -11.3%
same,inhibition,"[15]; measured here: with cisplatin IC20, at 5 µM",-43.1% and -41.4%
same,inhibition,"[15]; single agent, at 5 µM",-42.6% and 2.37%
same,log fold change Tl+ flux,[12],-0.0276 (inactive)
same,log fold change Tl+ flux,R275C,-0.024 (inactive)
same,log fold change Tl+ flux,R275C/beta1,-0.0244 (inactive)
same,log fold change Tl+ flux,R275C/beta2Delta,-0.00892 (inactive)
same,log fold change Tl+ flux,R275C/beta4,0.0324 (inactive)
same,log fold change Tl+ flux,R275C/Slo1WT/beta2,0.0456 (inactive)
CCC1(c2ccccc2)C(=O)NCNC1=O,inhibition,[1],9.61%
same,score,[2],1.24
same,rescue above control,[3],-6.81
same,cytochrome c release ratio,[4],1.19
same,inhibition of aggregation,[5],63%
same,glutamate uptake change,[6],-24.4%
same,aggregation suppression score,[7],1.22
same,fluorescence ratio,[8],1.04 (inactive)
same,inhibition,[9],-2.27% (inactive)
same,inhibition,[10],-0.48% (inactive)
same,fluorescence ratio,[11],0.97 (inactive)
same,log fold change Tl+ flux,[12],0.023 (inactive)
same,log fold change Tl+ flux,R275C,-0.0184 (inactive)
same,log fold change Tl+ flux,R275C/beta1,-0.0109 (inactive)
same,log fold change Tl+ flux,R275C/beta2Delta,-0.0215 (inactive)
same,log fold change Tl+ flux,R275C/beta4,0.0127 (inactive)
same,log fold change Tl+ flux,R275C/Slo1WT/beta2,-0.0237 (inactive)
CC(C)NCC(O)c1ccc(O)c(O)c1 (configuration not stated),inhibition,[1],19.5%
same,score,[2],1.1
same,rescue above control,[3],7.5
same,cytochrome c release ratio,[4],0.68
same,inhibition of aggregation,[5],84.7%
same,glutamate uptake change,[6],-0.29%
same,aggregation suppression score,[7],1.28
same,fluorescence ratio,[8],1.01 (inactive)
same,inhibition,[9],-5% (inactive)
same,inhibition,[10],-0.48% (inactive)
same,fluorescence ratio,[11],0.95 (inactive)
same,log fold change Tl+ flux,[12],-0.00786 (inactive)
same,log fold change Tl+ flux,R275C,0.0272 (inactive)
same,log fold change Tl+ flux,R275C/beta1,-0.0419 (inactive)
same,log fold change Tl+ flux,R275C/beta2Delta,0.00121 (inactive)
same,log fold change Tl+ flux,R275C/beta4,0.0195 (inactive)
same,log fold change Tl+ flux,R275C/Slo1WT/beta2,-0.00526 (inactive)
CCC(C)(C)C(=O)O[C@H]1C[C@@H](C)C=C2C=C[C@H](C)[C@H](CC[C@@H]3C[C@@H](O)CC(=O)O3)[C@H]21,fluorescence ratio,[8],1.04 (inactive)
same,inhibition,[9],-1.36% (inactive)
same,inhibition,[10],6.39% (inactive)
same,fluorescence ratio,[11],0.92 (inactive)
same,log fold change Tl+ flux,[12],0.0806 (active)
same,log fold change Tl+ flux,R275C,0.0702 (inactive)
same,log fold change Tl+ flux,R275C/beta1,0.116 (active)
same,log fold change Tl+ flux,R275C/beta2Delta,0.0611 (inactive)
same,log fold change Tl+ flux,R275C/beta4,0.067 (inactive)
same,log fold change Tl+ flux,R275C/Slo1WT/beta2,-0.0513 (inactive)
CCN(CC)CCCC(C)Nc1ccnc2cc(Cl)ccc12 (configuration not stated),inhibition,[1],9.86%
same,score,[2],1.1
same,rescue above control,[3],4.09
same,cytochrome c release ratio,[4],1.15
same,inhibition of aggregation,[5],68.5%
same,glutamate uptake change,[6],-7.63%
same,aggregation suppression score,[7],1.49
CN1C(C(=O)Nc2ccccn2)=C(O)c2ccccc2S1(=O)=O,inhibition,[1],-2.37%
same,score,[2],0.27
same,rescue above control,[3],9.46
same,cytochrome c release ratio,[4],1.16
same,inhibition of aggregation,[5],83.1%
same,glutamate uptake change,[6],-13.7%
same,aggregation suppression score,[7],0.134
same,fluorescence ratio,[8],1.01 (inactive)
same,inhibition,[9],1.98% (inactive)
same,inhibition,[10],1.44% (inactive)
same,fluorescence ratio,[11],0.98 (inactive)
same,log fold change Tl+ flux,[12],0.00877 (inactive)
same,log fold change Tl+ flux,R275C,0.0414 (inactive)
same,log fold change Tl+ flux,R275C/beta1,0.0251 (inactive)
same,log fold change Tl+ flux,R275C/beta2Delta,-0.00889 (inactive)
same,log fold change Tl+ flux,R275C/beta4,0.00622 (inactive)
same,log fold change Tl+ flux,R275C/Slo1WT/beta2,-0.000416 (inactive)
